Compounds with a hit are over-represented: about 5.7% of the library has one in this group of screens.
IL1B secr inh = inflammasome signaling inhibition, IL-1 beta readout. 360,000 tested, 4.7% active. activity change, % at 57.5 µM. THP-1 LPS/ATP IL-1B secretion, AlphaLISA, 16 h; active compounds read low; in the data active = activity change below about -50%; inconclusive = mostly about -30% to -49%; also: % is scaled to controls: 0 for no effect and ±100 for the full control effect
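THP-1 cells pretreated 1 hr with compounds (up to 57.5 uM final), then stimulated with LPS (250 ng/mL final) plus ATP (1.25 mM final); secreted IL-1B measured by AlphaLISA after 16 hr, decreased signal indicating inhibition.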
S2 tox = cell viability loss in ATXN counter-screen; S2 cells (HEK-293 line with an ATXN2-luciferase reporter) viability, CellTiter-Fluor protease fluorescence, 24 h; Potency, µM (top dose mostly 56.7 µM), hits mostly cytotoxic; 400,000 tested, 0.49% active; AID 651635; also: potency is read from the fitted curve at half-maximal effect; nearly all actives have a fitted effect of over 40% in size
HepG2 viability = counter-screen for TGF-b inhibitors: cytotoxicity in HepG2 cells. HepG2 CAGA-GFP viability, ATP luminescence, 18 h. Potency, µM (series often up to 46.1 µM), inactives show top-dose activity change, negative = cytotoxicity, usual class: cytotoxic. 410,000 tested, 0.76% active. AID 588856; also: potency is read from the fitted curve at half-maximal effect
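HepG2 CAGA-GFP cells (1000/well, DMEM with 1% FBS) received compound, then TGF-beta at 500 pg/mL final, and were incubated 18 hours at 37 degrees C. Viability was read by CellTiter-Glo luminescence. Media-only wells were set as complete cell-killing and DMSO as no toxicity.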
TGFb SMAD3 inh = inhibitors of TGF-b signaling | HepG2 CAGA-GFP TGF-b/SMAD3 reporter, GFP fluorescence, 18 h; TGF-beta stimulated, 500 pg/mL final | Potency, µM (doses to about 46.1 µM), for inactives: at the highest dose activity, negative = inhibition, usual class: inhibitors | 410,000 tested, 1.2% active; also: potency is read from the fitted curve at half-maximal effect; % is scaled to controls: 0 for no effect and ±100 for the full control effect; nearly all actives have a fitted effect of over 65% in size
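First, reporter cells (HEPG2 CAGA-GFP) rested 2 h at 37 degrees C. Next, compounds were pinned in and TGF-beta added to 500 pg/mL final. After 18 h, GFP was imaged per cell and summed per well.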
ATXN2 expr inh = reduces ATXN2 reporter expression in HEK-293 cells; 360,000 tested, 0.72% active; HEK-293 ATXN2-luciferase reporter, luminescence, 24 h; Potency, µM (series often up to 57 µM), for the others: at the highest dose activity change, negative = inhibition, most hits filed as inhibitors; also: potency is read from the fitted curve at half-maximal effect; % is scaled to controls: 0 for no effect and ±100 for the full control effect; nearly all actives have a fitted effect of over 55% in size
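ATXN2-luciferase reporter cells (luciferase flanked by upstream and downstream ATXN2 gene portions) were treated 24 h at 37 °C with compounds at up to 57 uM. SteadyGlo luminescence gave expression; GF-AFC fluorescence gave viability.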
* marks the source's active call; other numbers are inactive results; i = inactive; ? = inconclusive; nt = not tested or not shown; ! = not active in a repeat; [ ] = remark or other dose. Unless noted, calls follow the shape of the dose curve; as a rule, active = well fitted curve in the direction sought with a large enough effect; inconclusive = small, poorly fitted or top-dose-only effect, or another doubt; inactive = no such curve, though single readings can be large; an effect the other way counts as inactive or inconclusive.

SMILES | IL1B secr inh | S2 tox | HepG2 viability | TGFb SMAD3 inh | ATXN2 expr inh
C/C=C/c1ccc(OCC(O)CNCC(c2ccc(OC)cc2)N(C)C)c(OC)c1 (stereo unspecified) | -57* | i | -13% | 0% | -2%
O=C(Nc1cccc(/C=C/c2ccccn2)c1)c1ccc(-n2cncn2)c([N+](=O)[O-])c1 | -76* | 18µM* | -21% | ? | ?
CCCCn1nnnc1C(c1ccccc1)N1CCN(c2ccc(C(F)(F)F)cn2)CC1 (stereo unspecified) | ? | ? | nt | nt | -18%
Cc1ccc(-c2nc3cc(Cl)ccc3o2)cc1NC(=O)COc1ccccc1C | nt | nt | 1% | -1% | nt
Cc1ccc(NC(=O)c2cc3ccccc3cc2O)cc1 | -9 | i | -42% | ? | 44%
CC(C)(CO)CNc1ccn2nccc2n1 | -79* | i | -31% | -21% | 43%
CS(=O)(=O)c1nc(-c2ccc(Br)cc2)cc(-c2ccccc2)c1C#N | -59* | nt | -102% | -17% | ?
CC(C)(C)c1cc(NCCCn2ccnc2)n2ncc(-c3ccc(Cl)cc3)c2n1 | -86* | ? | 22µM* | ? | ?
Cc1ccccc1OCC(=O)Nc1ccc(S(=O)(=O)N(Cc2ccccc2)c2ccccc2)cc1 | nt | i | -9% | 0% | -7%
Cc1ccccc1CN1C(=O)c2ccccc2Sc2ccc(C(=O)NCCc3ccccc3)cc21 | nt | nt | -22% | ? | nt
C=C1[C@@H](O)[C@H](CC(C)C)N(Cc2ccccc2Br)S1(=O)=O | ? | nt | 10µM* | 8.9µM* | -28%
CN(C(=O)CCl)C1CCCc2ccccc21 (stereo unspecified) | -107* | ? | -90% | ? | ?
COc1ccc(OC)c(NC(=O)CN(C)S(=O)(=O)c2ccc3[nH]c4c(c3c2)CCCC4)c1 | nt | ? | -32% | ? | ?
O=C(C=Cc1ccc(Cl)s1)c1ccc(Cl)s1 | -51* | i | -3% | -1% | 3%
O=C(CSc1nc2c(c(=O)[nH]1)CCCC2)Nc1ccccc1C(F)(F)F | nt | i | 1% | -5% | -2%
COc1ccc(-c2noc(CSc3nnc(-c4ccncc4)n3-c3ccc(C)c(C)c3)n2)cc1 | nt | nt | -35% | -17% | nt
Cc1cccc(CNC(=O)c2cnn(-c3ncc(C)c(-c4cccs4)n3)c2C2CC2)n1 | nt | i | nt | nt | nt
CCOC(=O)CNC(=S)N(Cc1ccccc1)Cc1ccccc1F | -56* | i | -27% | -21% | -19%
CCc1cc(-c2[nH]ncc2-c2ccc3c(c2)OCO3)c(O)cc1O | -89* | ? | -94% | ? | 11µM*
CCCCCc1cc(=O)oc2c(C(CCN3CCCC(C)C3)c3ccc(OC)cc3)c(OC)cc(OC)c12 (stereo unspecified) | -54* | nt | 11µM* | ? | ?
C=CCNC1=C2C[C@@H](C)C[C@H](OC)[C@@H](O)[C@@H](C)C=C(C)[C@H](OC(N)=O)[C@@H](OC)C=CC=C(C)C(=O)NC(=CC1=O)C2=O | nt | nt | nt | nt | 1.1µM*
Cc1cc(Nc2cccc(Cl)c2)nc2ccc(NC(=O)COc3ccc(Cl)cc3)cc12 | nt | nt | -63% | ? | -21%
Cc1ccc2nc(N)[nH]c(=O)c2c1Sc1ccncc1 | nt | i | nt | nt | 13µM*
Cc1ccc(CN2C(=O)C(=O)c3cc(Br)cc(C)c32)cc1 | nt | nt | -98% | ? | ?
CN(C)c1c(Cl)cc(/C=C2\C=Cc3ccccc32)cc1Cl | nt | nt | -30% | -3% | nt
SMILES | IL1B secr inh | S2 tox | HepG2 viability | TGFb SMAD3 inh | ATXN2 expr inh
Oc1ccccc1-c1cc(-c2ccc3c(c2)OCCO3)n[nH]1 | -61* | i | -62% | ? | -36%
Cc1nn(C)c2c1c(-c1ccccc1)cc(=O)n2Cc1ccc(F)cc1 | nt | i | -10% | 6% | 0%
Cc1ccc2c(c1)-c1c(ssc1=S)C(C)(C)N2C(=O)CSC1=NCCS1 | -66* | i | -5% | -4% | -15%
Cc1ccccc1CNC(=O)Nc1ccc2c(c1)N(C)C(=O)c1ccccc1S2 | nt | nt | -33% | 7.1µM* | nt
CCN1C/C(=C/c2cccc([N+](=O)[O-])c2)C(=O)/C(=C/c2cccc([N+](=O)[O-])c2)C1 | -106* | 4µM* | -53% | ? | 3.2µM*
Nc1nc2c(s1)CCc1ccccc1-2 | -6 | i | -9% | -10% | 2%
COc1ccc(C2C3C=CCC(c4cccc(-c5ccc(N(C)C)cc5)c4)C3C(=O)N2Cc2ccccc2)cc1Cl (stereo unspecified) | nt | nt | 10% | -1% | nt
CC(C)CCNC(=O)c1ccc2c(c1)N(C)C(=O)c1ccccc1S2 | -50* | i | -7% | 15% | 8%
CCN(CC)CCC(c1ccc(N(C)C)cc1)c1c(OC)cc(OC)c2c1OC(=O)CC2c1ccc(OC)cc1 (stereo unspecified) | nt | nt | -22% | -6% | nt
O=C(/C=C/c1ccccc1)NC(=S)Nc1ccc(CN2CCOCC2)cc1 | -109* | i | 0% | -24% | -27%[11.3 µM]
COC(=O)c1cc(=O)n(-c2ccc(F)cc2)c(=Nc2ccc(F)cc2)s1 | -105* | nt | -100% | ? | ?
COc1ccc(-c2c(C)c3ccc(O)c(CN4CCC(C)CC4)c3oc2=O)cc1OC | nt | nt | -6% | -25% | -19%
COc1cc(/C=N/Nc2nc(Nc3ccccc3)nc(-n3nc(C)cc3C)n2)cc(OC)c1OC | -64* | ? | -29% | ? | -21%
CCOc1ccc(CSC(=N)N)cc1[N+](=O)[O-] | -97* | ? | -15% | 0% | -14%
O=C(Nc1cc(Sc2nc3ccccc3s2)cc([N+](=O)[O-])c1)c1ccccc1 | 19 | i | -2% | ? | -23%
CCNC(=O)Nc1ccc2ncc(Nc3ccc(C)cc3)nc2n1 | nt | nt | nt | nt | -24%
CCOC(=O)CS(=O)(=O)c1nc(-c2ccc(F)cc2)cc(C(F)(F)F)n1 | -119* | nt | -96% | ? | ?
CS(=O)(=O)N1CCC(n2c(C(F)(F)F)nc3cccnc32)CC1 | nt | i | 0% | -2% | 10%
C=CCN(C(=O)C1CSC2(C)CCC(=O)N12)c1nc(-c2ccccc2)cs1 (stereo unspecified) | -26 | i | -10% | -4% | 1%
COc1cc(NC(=O)CCc2c(C)nn(-c3ccc(N4CCCCC4)nn3)c2C)cc(OC)c1OC | nt | nt | -35% | -4% | nt

Bioassay records (PubChem BioAssay)
